Results filed as inconclusive are left out. Where a call stands in place of a potency, no number is given. Unmarked numbers belong to inactive results. The source made the active and inactive calls. Calls follow the shape of the dose curve; as a rule, active = well fitted curve in the direction sought with a large enough effect; inconclusive = small, poorly fitted or top-dose-only effect, or another doubt; inactive = no such curve, though single readings can be large; an effect the other way counts as inactive or inconclusive.
Columns and labels:
[1] = biological target: Rap guanine nucleotide exchange factor 3 (Homo sapiens) (UniProt O95398); experiment: Confirmatory qHTS for antagonist of cAMP-regulated guanine nucleotide exchange factor 3 (EPAC1) (AID 1645880); conditions: EPAC1 Rap1B-BODIPY-GDP exchange, fluorescence; activity, negative = inhibition: at 115 µM (top of the series); also: nearly all actives have a fitted effect of over 55% in size; also: potency is read from the fitted curve at half-maximal effect
Sequence of Rap guanine nucleotide exchange factor 3 (Homo sapiens) (O95398 whole entry, looked up): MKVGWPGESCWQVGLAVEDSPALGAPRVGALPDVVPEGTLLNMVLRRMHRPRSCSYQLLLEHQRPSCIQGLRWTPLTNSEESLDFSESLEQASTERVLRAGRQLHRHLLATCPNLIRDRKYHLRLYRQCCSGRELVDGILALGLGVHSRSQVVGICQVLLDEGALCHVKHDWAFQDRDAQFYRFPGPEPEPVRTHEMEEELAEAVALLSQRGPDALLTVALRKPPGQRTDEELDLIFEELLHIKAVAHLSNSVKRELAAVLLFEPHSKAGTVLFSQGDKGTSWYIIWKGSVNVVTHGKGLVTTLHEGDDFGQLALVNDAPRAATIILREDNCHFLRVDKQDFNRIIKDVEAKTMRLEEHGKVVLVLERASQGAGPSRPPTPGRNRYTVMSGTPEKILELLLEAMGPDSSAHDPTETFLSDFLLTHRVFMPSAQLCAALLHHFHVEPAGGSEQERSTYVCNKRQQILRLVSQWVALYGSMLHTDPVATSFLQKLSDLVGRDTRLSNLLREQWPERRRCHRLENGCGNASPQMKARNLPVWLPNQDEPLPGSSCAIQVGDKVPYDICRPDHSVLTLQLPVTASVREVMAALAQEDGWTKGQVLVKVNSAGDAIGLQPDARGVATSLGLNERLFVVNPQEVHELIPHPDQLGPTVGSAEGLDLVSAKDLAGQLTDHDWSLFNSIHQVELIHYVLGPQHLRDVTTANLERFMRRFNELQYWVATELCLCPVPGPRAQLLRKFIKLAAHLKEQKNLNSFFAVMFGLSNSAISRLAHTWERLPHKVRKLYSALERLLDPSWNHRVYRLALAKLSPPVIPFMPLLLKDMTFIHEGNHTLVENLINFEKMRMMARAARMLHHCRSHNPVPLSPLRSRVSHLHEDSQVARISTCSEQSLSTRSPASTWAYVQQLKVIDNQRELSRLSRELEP
Summary of the method: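 Released BODIPY-GDP fluoresces less than Rap1-bound BODIPY-GDP; the signal is followed at 480/540 nm at 5-min intervals over 30 min, after 5 min at room temperature. Reactions contain 100 nM EPAC1, 250 nM RAP1B-BODIPY-GDP and 50 uM GDP; results are normalized to ATA and DMSO.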

[2] = biological target: Rap guanine nucleotide exchange factor 3 (Homo sapiens) (UniProt O95398); experiment: Confirmatory qHTS for agonist of cAMP-regulated guanine nucleotide exchange factor 3 (EPAC1) (AID 1645881); also: nearly all actives have a fitted effect of over 75% in size; also: potency is read from the fitted curve at half-maximal effect;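 as to activation: EPAC1 catalysed release of BODIPY-GDP from Rap1B seen as fluorescence loss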
[3] = biological target: Rap guanine nucleotide exchange factor 4 (Homo sapiens) (UniProt Q8WZA2); experiment: Confirmatory qHTS for agonist of cAMP-regulated guanine nucleotide exchange factor 4 (EPAC2) (AID 1645884);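 also: nucleotide exchange releases bodipy-GDP from Rap1 and this lowers its fluorescence; nearly all actives have a fitted effect of over 65% in size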; also: potency is read from the fitted curve at half-maximal effect
Sequence of Rap guanine nucleotide exchange factor 4 (Homo sapiens) (Q8WZA2 whole entry, looked up): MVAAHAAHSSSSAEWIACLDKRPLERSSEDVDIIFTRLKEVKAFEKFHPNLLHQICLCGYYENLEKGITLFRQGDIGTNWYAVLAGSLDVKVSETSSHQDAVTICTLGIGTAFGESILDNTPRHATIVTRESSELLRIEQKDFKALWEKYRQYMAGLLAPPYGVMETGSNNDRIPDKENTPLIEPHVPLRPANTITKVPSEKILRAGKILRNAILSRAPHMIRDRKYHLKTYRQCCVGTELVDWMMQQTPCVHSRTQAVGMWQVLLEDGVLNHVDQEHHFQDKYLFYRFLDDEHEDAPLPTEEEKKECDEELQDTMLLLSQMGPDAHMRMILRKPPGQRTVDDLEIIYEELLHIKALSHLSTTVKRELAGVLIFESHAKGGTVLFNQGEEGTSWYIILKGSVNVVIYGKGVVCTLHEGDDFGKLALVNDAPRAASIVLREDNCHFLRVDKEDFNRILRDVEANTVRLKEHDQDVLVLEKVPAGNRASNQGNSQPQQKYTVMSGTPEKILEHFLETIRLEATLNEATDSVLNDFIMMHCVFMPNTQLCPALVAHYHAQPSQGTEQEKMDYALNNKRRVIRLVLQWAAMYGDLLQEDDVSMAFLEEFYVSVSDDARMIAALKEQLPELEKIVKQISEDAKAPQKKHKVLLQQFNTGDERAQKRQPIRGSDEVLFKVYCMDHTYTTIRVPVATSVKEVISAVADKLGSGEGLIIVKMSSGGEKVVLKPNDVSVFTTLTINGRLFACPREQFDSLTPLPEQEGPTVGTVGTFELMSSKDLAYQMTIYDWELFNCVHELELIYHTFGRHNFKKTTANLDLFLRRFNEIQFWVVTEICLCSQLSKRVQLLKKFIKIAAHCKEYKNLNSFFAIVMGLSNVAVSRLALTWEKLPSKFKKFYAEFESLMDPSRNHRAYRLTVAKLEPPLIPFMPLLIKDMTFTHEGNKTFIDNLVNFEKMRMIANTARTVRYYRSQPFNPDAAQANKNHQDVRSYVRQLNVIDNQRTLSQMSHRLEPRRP

[4] = biological target: Rap guanine nucleotide exchange factor 4 (Homo sapiens) (UniProt Q8WZA2); experiment: Confirmatory qHTS for antagonist of cAMP-regulated guanine nucleotide exchange factor 4 (EPAC2) (AID 1645885); also: nearly all actives have a fitted effect of over 25% in size; also: potency is read from the fitted curve at half-maximal effect
[5] = biological target: Rap guanine nucleotide exchange factor 3 (Homo sapiens) (UniProt O95398); experiment: Counterscreen qHTS for antagonist of cAMP-regulated guanine nucleotide exchange factor 3 (EPAC1) (AID 1645888)
Summary of the method: (§1)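 Rap1B-BODIPY-GDP 250 nM + GDP 50 uM; cpds 7-pt, final 9.74 nM–152 uM (activator mode) or from 7.32 nM upwards (inhibitor mode); RT; FI 480/540 nm at 5 and 30 min, then ± cAMP, reread.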

[6] = biological target: Rap guanine nucleotide exchange factor 3 (Homo sapiens) (UniProt O95398); experiment: Counterscreen qHTS for agonist of cAMP-regulated guanine nucleotide exchange factor 3 (EPAC1) (AID 1645889); also: nearly all actives have a fitted effect of over 40% in size; also: potency is read from the fitted curve at half-maximal effect
Summary of the method: as §1

| SMILES | Potency [1] | Potency [2] | Potency [3] | Potency [4] | Potency [5] | Potency [6] | activation [3] | activity change, negative = inhibition [5] | activation [6] | outcome [4] |
| --- | --- | --- | --- | --- | --- | --- | --- | --- | --- | --- |
| COc1ccccc1/C=C1\SC(=S)N(NS(=O)(=O)c2ccccc2)C1=O | 16.9 µM (active) | inactive | inactive | inactive | inactive | inactive | – | – | – | – |
| O=C1NC(=S)S/C1=C\c1ccc(SCc2ccccc2)o1 | 21.3 µM (active) | inactive | inactive | inactive | inactive | inactive | – | – | – | – |
| O=C(CC(=O)NC1CCCCC1)N/N=C/c1ccc(Cl)cc1 | inactive | inactive | inactive | inactive | inactive | inactive | – | – | – | – |
| CC(C)(C)N(NC(=O)Nc1ccc(F)cc1)C(=O)c1ccccc1 | inactive | inactive | – | inactive | – | – | 0.121% [at 17.1 µM, percent relative to cAMP agonist control] | -14.2% [at 30.8 µM] | 0.382% [at 30.8 µM] | – |
| O=C(O)C(c1ccccc1)N1C(=O)/C(=C/c2cccs2)SC1=S (centres undefined) | 39.8 µM (active) | inactive | – | inactive | – | – | 2.04% [at 17.1 µM, percent relative to cAMP agonist control] | -23.4% [at 30.8 µM] | 6.75% [at 30.8 µM] | – |
| O=C(COc1ccccc1[N+](=O)[O-])Nc1cccc(C(=O)Nc2ccccc2C(=O)O)c1 | 23.9 µM (active) | inactive | inactive | inactive | inactive | inactive | – | – | – | – |
| CCOc1ccc2nc(S(=O)(=O)NC(=O)C3(C)CCN3C(=O)CCc3cccs3)sc2c1 (centres undefined) | inactive | inactive | – | inactive | – | – | 5.68% [at 17.1 µM, percent relative to cAMP agonist control] | -20.4% [at 30.8 µM] | 4.36% [at 30.8 µM] | – |
| CCN1C(=O)/C(=C/c2ccc(OCc3ccc(C(=O)O)cc3)c(Cl)c2)NC1=S | 42.6 µM (active) | inactive | inactive | inactive | inactive | inactive | – | – | – | – |
| O=C1CCC/C(=N/NC(=O)c2sc3ccccc3c2Cl)C1 | inactive | inactive | inactive | 16.9 µM (active) | inactive | 22.4 µM (active) | – | – | – | – |
| CSc1ccccc1NC(=O)CN(c1ccccc1)S(=O)(=O)N(C)C | inactive | inactive | inactive | inactive | inactive | inactive | – | – | – | – |
| Cc1ccc(C)c(S(=O)(=O)Nc2ccc(C(=O)NCC(c3ccco3)N(C)C)cc2)c1 (centres undefined) | inactive | inactive | – | inactive | – | – | 5.83% [at 17.1 µM, percent relative to cAMP agonist control] | -1.62% [at 30.8 µM] | 6.54% [at 30.8 µM] | – |
| CCOC(=O)c1c(NC(=O)c2ccccc2OCC)sc2c1CCC(CC)C2 (centres undefined) | inactive | inactive | inactive | inactive | inactive | inactive | – | – | – | – |
| COc1ccc(S(=O)(=O)N2CCCCC2)cc1C(C)C | inactive | inactive | inactive | 8.49 µM (active) | inactive | inactive | – | – | – | – |
| O=C1CCC([N+](=O)[O-])C(c2cccc3ccccc23)N1 (centres undefined) | inactive | inactive | – | inactive | – | – | 0% [at 17.1 µM, percent relative to cAMP agonist control] | -21.9% [at 30.8 µM] | 45.7% [at 30.8 µM] | – |
| CCOC(=O)c1c(-c2ccc(OC)cc2)csc1/N=C/C1=C(O)CCCC1=O | inactive | inactive | – | inactive | – | – | 4.43% [at 17.1 µM, percent relative to cAMP agonist control] | -7.43% [at 30.8 µM] | 11.3% [at 30.8 µM] | – |
| N#C/C(=C/c1ccc(O)c(O)c1)C(=O)NCc1ccc(Cl)cc1 | 12.6 µM (active) | inactive | – | inactive | – | – | 6.16% [at 17.1 µM, percent relative to cAMP agonist control] | -1.17% [at 30.8 µM] | 19.6% [at 30.8 µM] | – |
| COc1ccc(C(=O)Nc2cccc(/C=C(/CCC(=O)O)c3nc4ccccc4s3)c2)cc1 | 15.1 µM (active) | inactive | inactive | inactive | inactive | inactive | – | – | – | – |
| Cc1cccc(S(=O)(=O)NC(=O)C2(C)CCN2C(=O)Cc2cc(F)ccc2F)c1 (centres undefined) | inactive | inactive | – | inactive | – | – | 11.8% [at 17.1 µM, percent relative to cAMP agonist control] | 9.86% [at 30.8 µM] | -2.2% [at 30.8 µM] | – |
| COc1ccc(-c2cc(C(F)(F)F)nc(SCC(=O)N3CCCCC3C)n2)cc1OC (centres undefined) | inactive | inactive | inactive | – | inactive | inactive | – | – | – | inactive [at 12.7 µM] |
| Cc1ccc(S(=O)(=O)Nc2cc(C(=O)NCCN3CCCC3)ccc2N2CCCCC2)cc1 | inactive | inactive | inactive | inactive | inactive | inactive | – | – | – | – |

| SMILES | Potency [1] | Potency [2] | Potency [3] | Potency [4] | Potency [5] | Potency [6] | activation [3] | activity change, negative = inhibition [5] | activation [6] | outcome [4] |
| --- | --- | --- | --- | --- | --- | --- | --- | --- | --- | --- |
| O=C(N/N=C/c1ccc(-c2ccc(Cl)c(C(=O)O)c2)o1)c1cc2c(ccc3ccccc32)o1 | 12.6 µM (active) | inactive | – | inactive | – | – | 0.332% [at 17.1 µM, percent relative to cAMP agonist control] | -35.1% [at 30.8 µM] | 12% [at 30.8 µM] | – |
| Cc1ccc(N=Cc2cc(Cc3ccccc3Cl)cc([N+](=O)[O-])c2O)c(O)c1 | 10.7 µM (active) | inactive | inactive | inactive | inactive | inactive | – | – | – | – |
| COc1cc2c(cc1OC)CN(C(C)C(=O)N1CCc3ccccc31)CC2 (centres undefined) | inactive | inactive | inactive | inactive | inactive | inactive | – | – | – | – |
| COC(=O)CN1C(=S)N(c2ccc(OC)cc2)C(=O)/C1=C/c1ccc(N2CCOCC2)cc1 | inactive | 100 µM (active) | 100 µM (active) | 75.7 µM (active) | inactive | 28.2 µM (active) | – | – | – | – |
| COc1cccc(OC)c1C(=O)NC(=S)NNC(=O)[C@H]1C[C@@H]1c1ccccc1 | inactive | inactive | inactive | inactive | inactive | inactive | – | – | – | – |
| N#C/C(=C\C1=C(N2CCOCC2)C(=C/c2cccc([N+](=O)[O-])c2)/CC1)C(=O)Nc1ccccc1F | 47.8 µM (active) | inactive | inactive | inactive | inactive | inactive | – | – | – | – |
| Cc1ccc(C2CC(=O)Oc3cc(C)c(Br)c(C)c32)cc1 (centres undefined) | inactive | inactive | inactive | 2.13 µM (active) | inactive | inactive | – | – | – | – |
| COc1cccc(-n2ccn(CC(=O)NCc3ccc(C)cc3)c(=O)c2=O)c1 | inactive | inactive | inactive | inactive | inactive | inactive | – | – | – | – |
| Cc1ccc2c(c1)NC(=O)C(CC(=O)N(C)Cc1ccccc1)O2 (centres undefined) | inactive | inactive | – | inactive | – | – | 3.24% [at 17.1 µM, percent relative to cAMP agonist control] | -5.86% [at 30.8 µM] | 9.9% [at 30.8 µM] | – |
| CCN(CC)c1ccc2cc(-c3nc(-c4cccs4)no3)c(=O)oc2c1 | inactive | 100 µM (active) | 35.5 µM (active) | 3.38 µM (active) | inactive | 79.4 µM (active) | – | – | – | – |
| Cc1onc(-c2c(Cl)cccc2Cl)c1COC(=O)c1ccc(Cl)cc1 | inactive | inactive | inactive | inactive | inactive | inactive | – | – | – | – |
| O=C(c1ccccc1)c1coc2ccc(O)c(Cl)c12 | inactive | inactive | – | inactive | – | – | 4.32% [at 17.1 µM, percent relative to cAMP agonist control] | -20.3% [at 30.8 µM] | 44.7% [at 30.8 µM] | – |
| [O-][n+]1c2ccccc2[n+]([O-])c2cc(O)ccc21 | 37.9 µM (active) | inactive | inactive | inactive | inactive | inactive | – | – | – | – |
| O=C(NCc1ccc(F)cc1)C(c1cccnc1)N(C(=O)c1csnn1)c1ccccc1 (centres undefined) | inactive | inactive | – | inactive | – | – | -0.815% [at 17.1 µM, percent relative to cAMP agonist control] | -0.606% [at 30.8 µM] | 5.08% [at 30.8 µM] | – |
| O=C(c1ccco1)N(Cc1cccs1)c1ccc(F)cc1 | inactive | inactive | inactive | inactive | inactive | inactive | – | – | – | – |
| O=C(O)c1ccc(N/N=C/c2cccc(C(F)(F)F)c2)cc1 | inactive | inactive | inactive | inactive | inactive | inactive | – | – | – | – |
| Cc1ccc(S(=O)(=O)NCCC(=O)N2CCC(Cc3ccccc3)CC2)cc1 | inactive | inactive | – | inactive | – | – | 3.1% [at 17.1 µM, percent relative to cAMP agonist control] | -15.5% [at 30.8 µM] | 8.49% [at 30.8 µM] | – |
| CCOC(=O)C1=CCN(S(=O)(=O)c2ccc(C)cc2)C1c1cccc(Cl)c1 (centres undefined) | inactive | inactive | inactive | inactive | inactive | inactive | – | – | – | – |
| COC(=O)c1cc(C#N)c(Oc2ccccc2OC)nc1C | inactive | inactive | inactive | inactive | inactive | inactive | – | – | – | – |
